Measured values reported in publication PMC5540273 (PLoS ONE, 2017).

system: PIP5K2B; conditions: concentration: 1 μM, replicates: in singlicate; n = 1
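Also: KINOMEscan kinase panel screen.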

Row | SMILES | %Inh [%]
1 | COc1ccc(COc2cc(-n3cnc4ccccc43)sc2C(N)=O)cc1 [GSK1024304] | 5
2 | Cc1nnc(-c2ccc3ncc(-c4ccc(S(C)=O)cc4)n3c2)o1 (stereo not shown) | 39
3 | COc1ccc(S(=O)(=O)NC2CCN(c3cc(C)nc(Nc4cccc(C#N)c4)n3)CC2)cc1.O=C(O)C(F)(F)F [GSK1653539] | 0
4 | COc1ccc(Nc2nccc(N3CCC(NC(=O)Nc4cccc(C(C)=O)c4)C3)n2)cc1 (stereo not shown) [GSK1379731] | 12
5 | Cc1cccc(-c2nc(Nc3ccc4ncsc4c3)c3ccccc3n2)n1 [GW867588] | 0
6 | C[C@@H](Oc1cc(-n2cnc3ccc(NC(=O)NC(C)(C)C)cc32)sc1C(N)=O)c1ccccc1Cl [GSK346294] | 10
7 | c1ccc(-c2cc(-c3c[nH]nc3-c3ccccn3)ccn2)cc1 [GW576604] | 0
8 | CCc1nc(-c2cccc(C)c2)c(-c2ccnc(NCc3ccccc3)c2)s1 | 38
9 | COCCNC(=O)c1ccc(-c2cc(C(=O)NC3CC3)cc(F)c2C)cc1 [GW868318] | 0
10 | N#Cc1ccc(-c2cc(-c3c[nH]nc3-c3ccccn3)ccn2)cc1 [GW693028] | 23
11 | O=C(Nc1n[nH]c2cc(-c3cccc(F)c3)ccc12)C1CC1 [SB-735464] | 5
12 | Cl.Oc1cccc(Nc2ccnc3cc(-c4ccncc4)ccc23)c1 [GW494601] | 9
13 | Cn1cc(-c2ccc3c(c2)CCN3C(=O)Cc2ccccc2Cl)c2c(N)ncnc21 [GSK2608885] | 0
